Results reported in PubChem BioAssay (NCI).
Compounds without any hit were thinned out: in the full panel of roughly 83,000, 20% have a hit.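 Assay: single dose, 48 h. Readout: percent growth (0 = no net growth; negative = cell death). Active: <10.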 Unmarked numbers belong to inactive results. Calls of active or inactive are those of the source.

Assays:
Experiment in all cases: NCI-60 one-dose screen, 48 h (100 = growth as untreated, 0 = no growth, -100 = all killed)
Settings in all cases: 10 µM unless noted
SR leukemia = test system: SR leukemia
RPMI-8226 leukemia = test system: RPMI-8226 leukemia
OVCAR-8 ovarian = test system: OVCAR-8 ovarian
OVCAR-5 ovarian = test system: OVCAR-5 ovarian
OVCAR-4 ovarian = test system: OVCAR-4 ovarian
SK-OV-3 ovarian = test system: SK-OV-3 ovarian
IGROV1 ovarian = test system: IGROV1 ovarian
OVCAR-3 ovarian = test system: OVCAR-3 ovarian
HS 578T breast = test system: HS 578T breast
NCI/ADR-RES ovarian = test system: NCI/ADR-RES ovarian
T-47D breast = test system: T-47D breast
BT-549 breast = test system: BT-549 breast
MDA-MB-435 melanoma = test system: MDA-MB-435 melanoma
SW-620 colon = test system: SW-620 colon
MCF7 breast = test system: MCF7 breast
HCT-116 colon = test system: HCT-116 colon
HCC-2998 colon = test system: HCC-2998 colon
KM12 colon = test system: KM12 colon

Structure (SMILES) | growth (SR leukemia) | growth (RPMI-8226 leukemia) | growth (OVCAR-8 ovarian) | growth (OVCAR-5 ovarian) | growth (OVCAR-4 ovarian) | growth (SK-OV-3 ovarian) | growth (IGROV1 ovarian) | growth (OVCAR-3 ovarian) | growth (HS 578T breast) | growth (NCI/ADR-RES ovarian) | growth (T-47D breast) | growth (BT-549 breast) | growth (MDA-MB-435 melanoma) | growth (SW-620 colon) | growth (MCF7 breast) | growth (HCT-116 colon) | growth (HCC-2998 colon) | growth (KM12 colon)
C=C(c1ccc(C(=O)O)cn1)c1cc2c(cc1C)C(C)(C)CCC2(C)C | 82.7% | 66.5% | 83.7% | 121% | 85.2% | 75.5% | 98.9% | 87.6% | 69.5% | 83.6% | 81.5% | 86.4% | 92.6% | 117% | 65.6% | 82.3% | 126% | 86.1%
N#Cc1c(N2CCOCC2)nc(=S)[nH]c1-c1ccccc1 | 53.1% | 73.6% | 81.8% | 71.7% | 77.3% | 64.4% | 29.1% | 66.8% | 26.8% | 80.9% | 37.3% | 57.7% | 82.2% | 82.1% | 56.6% | 86.6% | 79.1% | 77.6%
O=C(/C=C/c1ccc(Br)cc1)c1ccc(-n2cc(CN3CCN(c4cc5c(cc4F)c(=O)c(C(=O)O)cn5C4CC4)CC3)nn2)cc1 | 16.6% | 34.2% | 79% | 99.5% | 91.4% | 78.4% | 74.2% | 95.9% | 83.6% | 102% | 80% | 81.3% | 86.6% | 95.5% | 64.8% | 7.82% (active) | 98.5% | 88.8%
CC1(C)CC[C@]2(C(=O)O)CC[C@]3(C)C(=CC[C@@H]4[C@@]5(C)C[C@@H](Cc6cn([C@@H]7O[C@H](CO)[C@@H](O)[C@H](O)[C@H]7O)nn6)[C@H](O)C(C)(C)[C@@H]5CC[C@]43C)[C@@H]2C1 | 94.7% | 103% | 98.7% | 102% | 96.6% | 89% | 108% | 104% | 96.8% | 105% | 94.2% | 101% | 104% | 102% | 91.4% | 96.4% | 104% | 104%
CS(=O)(=O)Cc1cnc(C2OCCO2)s1 | 123% | 109% | 104% | 106% | 100% | 139% | 97.5% | 96.3% | 106% | 103% | 129% | 97.6% | 109% | 113% | 96.4% | 98.8% | 107% | 88.9%
COc1cccc(NC(=O)c2cccc(C3CCc4c(cc(OC)c(OC)c4OC)O3)c2)c1 (stereo not drawn) | 35.7% | 28.4% | 54.5% | 81.8% | 56.7% | 71.7% | 65.6% | 81.1% | 86.6% | 55.9% | 20.5% | 41.5% | 79.6% | 100% | 74.3% | 62.4% | 81.4% | 81.5%
N#Cc1c(Nc2ccc(F)cc2)n[nH]c1-c1cccs1 | 107% | 97.3% | 105% | 100% | 92% | 115% | 71.8% | 109% | 101% | 100% | 86% | 98.3% | 99.5% | 101% | 80.9% | 100% | 98.6% | 98.1%
CC1=CCC[C@@H]2C1(C)CC[C@H](C)[C@@]2(C)CC1=CC(=O)C(SC(C)(C)C)=CC1=O (stereo partly drawn) | 74% | 64.7% | 91.8% | 68% | 88.5% | 106% | 99.4% | 84.9% | 85% | 84.8% | -11.8% (active) | 80.5% | 97.2% | 78.9% | -61.1% (active) | 64% | 96.8% | 93.1%
CN(C)c1ccc(/C=C/C(=O)c2ccc(Nc3nc(Nc4ccc(F)cc4)nc(Nc4ccc(Cl)cc4)n3)cc2)cc1 | 4.77% (active) | 30.5% | 48.8% | 74.2% | 76.5% | 108% | 72.4% | 89.2% | 77.2% | 66.4% | 50.4% | 75.7% | 56.2% | 92.3% | 56.7% | 58.7% | 111% | 73.8%
CCn1cc(C(=O)NN=C2CCCCCC2)c(=O)c2ccc(C)nc21 | 85.8% | 88.1% | 92.5% | 92.6% | 79.6% | 98.2% | 81.5% | 86.2% | 80.1% | 89.4% | 77.2% | 83% | 83.9% | 91.2% | 77.2% | 77.7% | 99.1% | 87.6%
COc1ccc2c(c1)c(-c1nonc1-c1c[nH]c3ccc(Br)cc13)cn2C | 14.6% | 45.5% | 48.2% | 55.3% | 55.1% | 58.4% | 52.7% | 41.1% | 59.1% | 34.9% | 25.7% | 63.6% | 6.34% (active) | 33.7% | 24.9% | 31.6% | 38.7% | 14.5%
N=C(N)c1ccc(-c2ccc(-c3ccc(Cl)cc3Cl)s2)cc1F | -6.47% (active) | -36.4% (active) | -35.3% (active) | -7.4% (active) | -24.9% (active) | 74.9% | -88.4% (active) | -79.3% (active) | 9.71% (active) | 10.1% | 14.8% | 84.8% | -79.9% (active) | -64% (active) | -65.8% (active) | -36.6% (active) | -81.7% (active) | -86.3% (active)
CCN1C(=O)N(CC)C2C1NN=c1s/c(=C\c3ccccc3Br)c(=O)n12 (stereo not drawn) | 13.6% | 15.5% | 1.17% (active) | 28% | 49.7% | 38.1% | 16.9% | 2.96% (active) | 16.1% | 7.75% (active) | 85.5% | 16.3% | -15.7% (active) | 20.3% | 13.6% | 6.2% (active) | 10.7% | 10.3%
O=C1OCC2=C1C(c1cccc(F)c1)c1cc3c(cc1N2CCO)OCO3 (stereo not drawn) | 16.7% | 17.5% | 34.5% | 63.6% | 57.3% | 19.5% | 40% | 2.41% (active) | 17.8% | 25.4% | 21.3% | 32.8% | -0.149% (active) | 15.8% | 20% | 18.2% | 77% | 25.3%
O=C(/C=C\c1ccco1)/C=C/c1ccco1 | 103% | 99.1% | 99.8% | 95.1% | 105% | 104% | 110% | 134% | 105% | 105% | 112% | 101% | 98.3% | 103% | 101% | 105% | 101% | 106%
CCNC(=O)Oc1ccc(/C(=C(/C)Cc2ccc(OC)cc2)c2ccc(OCCN3CCCC3)cc2)cc1 | 6.92% (active) | 44% | 89.8% | 83.8% | 74.1% | 88% | 88% | 77.5% | 70.9% | 85.9% | 42.7% | 85.9% | 61.2% | 81.4% | 29% | 44% | 71.2% | 71.5%
